Drawing on PubChem BioAssay (NCATS), this text covers Potency for four molecules.

What all share (assay): qHTS profiling for inhibitors of Plasmodium falciparum proliferation (AID 504749); note: nearly all actives have a fitted effect of over 60% in size
What all share (details): P. falciparum in erythrocytes, SYBR Green DNA, 72 h; series mostly up to 28.7 µM
For orientation: Quantitative high-throughput screening tests each substance at several concentrations.

One assay relates to 3D7. In short, it runs like this:
(§1)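 SYBR Green fluorescence (ex 485 nm, em 535 nm) reports parasite DNA after 72 h compound exposure of infected red cells at 0.3% parasitemia, 2.5% hematocrit; signal normalized to 0.29 uM artemisinin and vehicle wells.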

In another assay the test system is AA1029. In short, it runs like this:
as §1

A further assay deals with AS120. In short, it runs like this:
as §1

Another assay deals with ATS189. In short, it runs like this: as §1
The subject of another assay is ATS95. In short, it runs like this: as §1
The next assay has as its system CP185. In short, it runs like this:
as §1

A further assay relates to CP191. The essentials:
as §1

In a further assay the test system is CP238. In short, it runs like this:
as §1

A further assay concerns CP247. In short, it runs like this: as §1
A further assay deals with CP262. In short, it runs like this: as §1
A further assay has as its system CP265. In short, it runs like this: as §1
For a further assay, the system named is DFO2036. In short, it runs like this:
as §1

A further assay has as its system FAB9. In short, it runs like this: as §1
Another assay deals with HB3. The essentials:
as §1

Another assay relates to PAD. The essentials:
as §1

A further assay has as its system PC15. The essentials:
as §1

Another assay has as its system PC49. In short, it runs like this: as §1
The next assay concerns TAB109. In short, it runs like this: as §1
The subject of another assay is TAB113. In short, it runs like this:
as §1

The test system of a further assay is TAB165. In short, it runs like this:
as §1

Records with an inconclusive call do not appear. The source made the active and inactive calls. Calls come from the whole dose curve; as a rule, active = well fitted inhibition curve with a large enough effect; inconclusive = small, poorly fitted or top-dose-only effect; inactive = flat fitted curve, though single readings scatter.
Potency is the fitted concentration of half-maximal effect.

As for `CCC(C)n1ncn(-c2ccc(N3CCN(c4ccc(OCC5COC(Cn6cncn6)(c6ccc(Cl)cc6Cl)O5)cc4)CC3)cc2)c1=O` (stereo not given), the Potency in the assay with 3D7 is 3.16 µM (active). For the same molecule, the Potency result in the assay with AA1029, with AS120, in the assay on ATS189, in the assay on ATS95, in the assay with CP185 and in the assay with CP191 was “inactive” each time. The Potency entry with CP238, in the assay with CP247, in the assay with CP262, in the assay on CP265, in the assay on DFO2036 and in the assay on FAB9 was “inactive” in each case. Besides, the Potency entry in the assay on HB3, with PAD, in the assay on PC15, with PC49, with TAB109 and with TAB113 was “inactive” in each case. Also, the Potency result in the assay on TAB165 is “inactive”.

On to `CC(C)CN(C[C@@H](O)[C@H](Cc1ccccc1)NC(=O)O[C@H]1CCOC1)S(=O)(=O)c1ccc(N)cc1`, for which the Potency entry with 3D7, in the assay with AA1029, in the assay with AS120, with ATS189, in the assay on ATS95 and with CP185 was “inactive” in each case. Besides, the Potency result in the assay with CP191, in the assay on CP238, in the assay on CP247, in the assay on CP262, in the assay with CP265 and with DFO2036 was “inactive” each time. Also, the Potency result in the assay with FAB9, in the assay on HB3, in the assay with PAD, with PC15, in the assay on PC49 and in the assay with TAB109 was “inactive” in each case. Moreover, the Potency entry with TAB113 and with TAB165 was “inactive” in each case.

For the molecule `CC(C)CN(C[C@@H](OP(=O)(O)O)[C@H](Cc1ccccc1)NC(=O)O[C@@H]1CCOC1)S(=O)(=O)c1ccc(N)cc1`, the Potency entry in the assay with 3D7, in the assay with AA1029, with AS120, in the assay on ATS189, with ATS95 and in the assay with CP185 was “inactive” each time. In addition, the Potency entry in the assay with CP191, with CP238, in the assay with CP247, with CP262, in the assay on CP265 and in the assay on DFO2036 was “inactive” throughout. Besides, the Potency result with FAB9, in the assay with HB3, in the assay on PAD, in the assay on PC15, in the assay on PC49 and in the assay with TAB109 was “inactive” in each case. For the same molecule, the Potency result in the assay on TAB113 and with TAB165 was “inactive” in each case.

Regarding `O=C(O)c1cc(O)c2c(c1)[C@H]([C@H]1c3cc(C(=O)O)cc(O)c3C(=O)c3c(O[C@@H]4OC(CO)C(O)C(O)C4O)cccc31)c1cccc(O[C@@H]3OC(CO)C(O)C(O)C3O)c1C2=O` (stereo not given in full), the Potency entry in the assay on 3D7, in the assay with AA1029, in the assay on AS120, in the assay with ATS189, with ATS95 and with CP185 was “inactive” throughout. Besides, the Potency entry with CP191, in the assay on CP238, with CP247, in the assay with CP262, in the assay with CP265 and in the assay with DFO2036 was “inactive” in each case. The Potency entry with FAB9, with HB3, with PAD, with PC15, in the assay with PC49 and in the assay with TAB109 was “inactive” throughout. The Potency result in the assay on TAB113 and with TAB165 was “inactive” each time.
